# Reference: the supplement of paper PMC4466140
# Target: ScBbc1
# Assay: SPOT peptide array binding signal intensity (averaged, normalized) (arbitrary units (background-subtracted, floor 0; scale differs between SH3 domains)); higher = stronger binding of the SH3 domain to the peptide
# Procedure, shortened: (§1)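 Cellulose membranes carried synthetic 15-mer peptides with cysteines swapped for serines. These were incubated overnight at 4°C with 10 μg/ml of GST-fused SH3 domains from four yeast species in TBS-based blocking buffer. Binding signal, detected with anti-GST antibody and quantified in Genespotter, is the normalized, background-subtracted spot intensity averaged over replicates, in arbitrary units specific to each domain.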
row,Binder,SPOT peptide array binding signal intensity
1,TKRKRPARLIFYDSK,22

# Target: ScBem1-D1
# Assay: as above
# Procedure, shortened: as §1
row,Binder,SPOT peptide array binding signal intensity
1,TKRKRPARLIFYDSK,22.5

# Target: ScBzz1-D1
# Assay: as above
# Procedure, shortened: as §1
row,Binder,SPOT peptide array binding signal intensity
1,TKRKRPARLIFYDSK,12

# Target: ScBzz1-D2
# Assay: as above
# Procedure, shortened: as §1
row,Binder,SPOT peptide array binding signal intensity
1,TKRKRPARLIFYDSK,22

# Target: ScCyk3
# Assay: as above
# Procedure, shortened: as §1
row,Binder,SPOT peptide array binding signal intensity
1,TKRKRPARLIFYDSK,62

# Target: ScFus1
# Assay: as above
# Procedure, shortened: as §1
row,Binder,SPOT peptide array binding signal intensity
1,TKRKRPARLIFYDSK,354

# Target: ScHof1
# Assay: as above
# Procedure, shortened: as §1
row,Binder,SPOT peptide array binding signal intensity
1,TKRKRPARLIFYDSK,0.5

# Target: ScHse1
# Assay: as above
# Procedure, shortened: as §1
row,Binder,SPOT peptide array binding signal intensity
1,TKRKRPARLIFYDSK,1060

# Target: ScLsb1
# Assay: as above
# Procedure, shortened: as §1
row,Binder,SPOT peptide array binding signal intensity
1,TKRKRPARLIFYDSK,5.5

# Target: ScLsb2
# Assay: as above
# Procedure, shortened: as §1
row,Binder,SPOT peptide array binding signal intensity
1,TKRKRPARLIFYDSK,5

# Target: ScLsb3
# Assay: as above
# Procedure, shortened: as §1
row,Binder,SPOT peptide array binding signal intensity
1,TKRKRPARLIFYDSK,239

# Target: ScLsb4
# Assay: as above
# Procedure, shortened: as §1
row,Binder,SPOT peptide array binding signal intensity
1,TKRKRPARLIFYDSK,13

# Target: ScMyo3
# Assay: as above
# Procedure, shortened: as §1
row,Binder,SPOT peptide array binding signal intensity
1,TKRKRPARLIFYDSK,2.5

# Target: ScMyo5
# Assay: as above
# Procedure, shortened: as §1
row,Binder,SPOT peptide array binding signal intensity
1,TKRKRPARLIFYDSK,3

# Target: ScNbp2
# Assay: as above
# Procedure, shortened: as §1
row,Binder,SPOT peptide array binding signal intensity
1,TKRKRPARLIFYDSK,975

# Target: ScPex13
# Assay: as above
# Procedure, shortened: as §1
row,Binder,SPOT peptide array binding signal intensity
1,TKRKRPARLIFYDSK,3.5

# Target: ScRvs167
# Assay: as above
# Procedure, shortened: as §1
row,Binder,SPOT peptide array binding signal intensity
1,TKRKRPARLIFYDSK,23.8

# Target: ScSho1
# Assay: as above
# Procedure, shortened: as §1
row,Binder,SPOT peptide array binding signal intensity
1,TKRKRPARLIFYDSK,382

# Target: ScSla1-D1-D2
# Assay: as above
# Procedure, shortened: as §1
row,Binder,SPOT peptide array binding signal intensity
1,TKRKRPARLIFYDSK,198

# Target: ScSla1-D3
# Assay: as above
# Procedure, shortened: as §1
row,Binder,SPOT peptide array binding signal intensity
1,TKRKRPARLIFYDSK,13.2

# Target: SpAbp1-D1
# Assay: as above
# Procedure, shortened: as §1
row,Binder,SPOT peptide array binding signal intensity
1,TKRKRPARLIFYDSK,190

# Target: SpBbc1
# Assay: as above
# Procedure, shortened: as §1
row,Binder,SPOT peptide array binding signal intensity
1,TKRKRPARLIFYDSK,3

# Target: SpBzz1-D1
# Assay: as above
# Procedure, shortened: as §1
row,Binder,SPOT peptide array binding signal intensity
1,TKRKRPARLIFYDSK,77.5

# Target: SpBzz1-D2
# Assay: as above
# Procedure, shortened: as §1
row,Binder,SPOT peptide array binding signal intensity
1,TKRKRPARLIFYDSK,0.75

# Target: SpCyk3
# Assay: as above
# Procedure, shortened: as §1
row,Binder,SPOT peptide array binding signal intensity
1,TKRKRPARLIFYDSK,8

# Target: SpHof1
# Assay: as above
# Procedure, shortened: as §1
row,Binder,SPOT peptide array binding signal intensity
1,TKRKRPARLIFYDSK,172

# Target: SpHof1-2
# Assay: as above
# Procedure, shortened: as §1
row,Binder,SPOT peptide array binding signal intensity
1,TKRKRPARLIFYDSK,27.5

# Target: SpHof1-3
# Assay: as above
# Procedure, shortened: as §1
row,Binder,SPOT peptide array binding signal intensity
1,TKRKRPARLIFYDSK,380

# Target: SpHse1
# Assay: as above
# Procedure, shortened: as §1
row,Binder,SPOT peptide array binding signal intensity
1,TKRKRPARLIFYDSK,299

# Target: SpLsb1
# Assay: as above
# Procedure, shortened: as §1
row,Binder,SPOT peptide array binding signal intensity
1,TKRKRPARLIFYDSK,4

# Target: SpLsb4
# Assay: as above
# Procedure, shortened: as §1
row,Binder,SPOT peptide array binding signal intensity
1,TKRKRPARLIFYDSK,205

# Target: SpMyo1
# Assay: as above
# Procedure, shortened: as §1
row,Binder,SPOT peptide array binding signal intensity
1,TKRKRPARLIFYDSK,4.25

# Target: SpNbp2
# Assay: as above
# Procedure, shortened: as §1
row,Binder,SPOT peptide array binding signal intensity
1,TKRKRPARLIFYDSK,584

# Target: SpPex13
# Assay: as above
# Procedure, shortened: as §1
row,Binder,SPOT peptide array binding signal intensity
1,TKRKRPARLIFYDSK,11

# Target: SpRvs167
# Assay: as above
# Procedure, shortened: as §1
row,Binder,SPOT peptide array binding signal intensity
1,TKRKRPARLIFYDSK,4.33

# Target: SpSla1-D1-D2
# Assay: as above
# Procedure, shortened: as §1
row,Binder,SPOT peptide array binding signal intensity
1,TKRKRPARLIFYDSK,4

# Target: SpSla1-D3
# Assay: as above
# Procedure, shortened: as §1
row,Binder,SPOT peptide array binding signal intensity
1,TKRKRPARLIFYDSK,7
